Data reported in PubChem BioAssay AID1159580 (chemical genetic matrix, 2015).
Hit rate of the full screen: of about 5,500 compounds, about 2,000 (36%) were called active. Inconclusive results (about 18%) are left out. Cut-off read from the data, not from the text of the source: active = normalized growth mostly below about 0.91 (no sharp cut-off); inconclusive = no clear call, values can overlap the other calls; inactive = mostly above about 0.92. The list shows a part of the results.

Assay: chemical genetic growth profiling, strain panel (AID 1159580);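 note: tested at 20 µM; growth read once vehicle control cultures reached saturation at 30 °C; 1 = growth at the plate median or of vehicle wells; lower values mean less growth of the strain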
Conditions: S. cerevisiae deletion strains, growth OD

Measured: normalized growth

COc1cc2ccc(=O)oc2c(OC)c1OC
inactive: locus YAL021C, strain ccr4, active compounds read low 1 | locus YAL026C, strain drs2, active compounds read low 0.983 | locus YAL030W, strain snc1, active compounds read low 0.98 | locus YBL061C, strain skt5, active compounds read low 0.997 | locus YBR009C, strain hhf1, active compounds read low 0.998 | locus YBR021W, strain FUR4, active compounds read low 0.97 | locus YBR023C, strain chs3, active compounds read low 0.995 | locus YBR171W, strain sec66, active compounds read low 0.974 | locus YBR229C, strain ROT2, active compounds read low 1.02 | locus YBR231C, strain swc5, active compounds read low 1.02 | locus YBR279W, strain paf1, active compounds read low 0.991 | locus YCL011C, strain gbp2, active compounds read low 0.977 | locus YCL016C, strain dcc1, active compounds read low 0.971 | locus YCL029C, strain bik1, active compounds read low 1.03 | locus YCL069W, strain vba3, active compounds read low 0.975 | locus YCR088W, strain abp1, active compounds read low 0.98 | locus YDL005C, strain med2, active compounds read low 0.977 | locus YDL035C, strain GPR1, active compounds read low 1.04 | locus YDL040C, strain nat1, active compounds read low 0.978 | locus YDL074C, strain BRE1, active compounds read low 1.03 | locus YDL101C, strain DUN1, active compounds read low 1.02 | locus YDL134C, strain PPH21, active compounds read low 1.02 | locus YDL185W, strain tfp1, active compounds read low 1.03 | locus YDL192W, strain arf1, active compounds read low 1.01 | locus YDR001C, strain nth1, active compounds read low 1 | locus YDR069C, strain doa4, active compounds read low 0.99 | locus YDR101C, strain arx1, active compounds read low 1 | locus YDR137W, strain rgp1, active compounds read low 0.997 | locus YDR159W, strain sac3, active compounds read low 1.04 | locus YDR162C, strain NBP2, active compounds read low 1.05 | locus YDR195W, strain ref2 0.984 | locus YDR297W, strain sur2, active compounds read low 0.997 | locus YDR318W, strain mcm21, active compounds read low 1.03 | locus YDR334W, strain swr1, active compounds read low 0.98 | locus YDR335W, strain msn5, active compounds read low 0.973 | locus YDR388W, active compounds read low 1.02 | locus YDR392W, strain spt3, active compounds read low 1 | locus YDR502C, strain sam2, active compounds read low 1.02 | locus YEL003W, strain gim4, active compounds read low 0.968 | locus YEL037C, strain rad23, active compounds read low 0.987 | locus YEL061C, strain CIN8 (second series), active compounds read low 0.996 | locus YER015W, strain faa2, active compounds read low 0.995 | locus YER016W, strain bim1, active compounds read low 0.959 | locus YER110C, active compounds read low 1.01 | locus YER111C, strain swi4, active compounds read low 0.979 | locus YER155C, strain BEM2 (second series), active compounds read low 0.982 | locus YER155C, strain BEM2, active compounds read low 1 | locus YER167W, strain BCK2, active compounds read low 1.02 | locus YFR010W, strain ubp6, active compounds read low 1.01 | locus YGL078C, strain dbp3, active compounds read low 1.04 | locus YGL086W, strain mad1, active compounds read low 1 | locus YGL167C, strain pmr1, active compounds read low 0.983 | locus YGL173C, strain kem1, active compounds read low 0.956 | locus YGL227W, strain vid30, active compounds read low 0.976 | locus YGL240W, strain doc1, active compounds read low 0.985 | locus YGL248W, strain PDE1, active compounds read low 1.03 | locus YGL253W, strain hxk2, active compounds read low 0.992 | locus YGR135W, strain pre9, active compounds read low 1.04 | locus YGR229C, strain SMI1, active compounds read low 1.01 | locus YGR252W, strain gcn5, active compounds read low 1 | locus YHR013C, strain ard1, active compounds read low 0.953 | locus YHR027C, strain rpn1, active compounds read low 0.996 | locus YHR079C, strain IRE1 (second series), active compounds read low 1.01 | locus YHR094C, strain hxt1, active compounds read low 1.02 | locus YHR129C, strain ARP1, active compounds read low 1.01 | locus YHR142W, strain chs7, active compounds read low 0.951 | locus YHR200W, strain rpn10, active compounds read low 1.02 | locus YIL066C, strain RNR3, active compounds read low 1.03 | locus YIL073C, strain SPO22, active compounds read low 1.07 | locus YIL125W, strain kgd1, active compounds read low 1.01 | locus YIR030C, strain dcg1, active compounds read low 1.02 | locus YJL092W, strain hpr5, active compounds read low 0.967 | locus YJL095W, strain BCK1 (second series), active compounds read low 0.978 | locus YJL095W, strain BCK1, active compounds read low 1.02 | locus YJL115W, strain asf1, active compounds read low 0.987 | locus YJL129C, strain trk1, active compounds read low 0.961 | locus YJL134W, strain LCB3, active compounds read low 1.01 | locus YJL154C, strain vps35, active compounds read low 0.979 | locus YJL164C, strain tpk1, active compounds read low 0.991 | locus YJL166W, strain qcr8, active compounds read low 0.978 | locus YJL168C, strain set2, active compounds read low 1.02 | locus YJL187C, strain SWE1 (second series), active compounds read low 1.02 | locus YKL009W, strain mrt4, active compounds read low 1.07 | locus YKL068W, active compounds read low 0.996 | locus YKL085W, strain MDH1 (second series), active compounds read low 1.01 | locus YKL085W, strain MDH1, active compounds read low 1.01 | locus YKL160W, strain elf1, active compounds read low 0.965 | locus YKL190W, strain CNB1, active compounds read low 1.01 | locus YKR001C, strain vps1, active compounds read low 0.992 | locus YKR026C, strain gcn3, active compounds read low 1 | locus YKR091W, strain srl3, active compounds read low 0.964 | locus YLL001W, strain dnm1, active compounds read low 0.987 | locus YLL026W, active compounds read low 0.992 | locus YLL041C, strain sdh2, active compounds read low 0.979 | locus YLR027C, strain aat2, active compounds read low 0.987 | locus YLR039C, strain RIC1, active compounds read low 1.07 | locus YLR058C, strain SHM2, active compounds read low 1.04 | locus YLR102C, strain apc9, active compounds read low 1.02 | locus YLR221C, strain rsa3, active compounds read low 1.02 | locus YLR258W, strain gsy2, active compounds read low 0.992 | locus YLR262C, strain YPT6 (second series), active compounds read low 1 | locus YLR268W, strain sec22, active compounds read low 1.03 | locus YLR320W, strain mms22, active compounds read low 1.02 | locus YLR342W, strain FKS1, active compounds read low 0.979 | locus YLR357W, strain rsc2, active compounds read low 0.964 | locus YLR370C, strain arc18, active compounds read low 0.979 | locus YLR371W, strain rom2, active compounds read low 1.01 | locus YLR384C, strain iki3, active compounds read low 0.991 | locus YLR418C, strain cdc73, active compounds read low 1.03 | locus YML016C, strain PPZ1, active compounds read low 1.03 | locus YML032C, strain rad52, active compounds read low 0.996 | locus YML120C, strain ndi1, active compounds read low 0.979 | locus YML124C, strain tub3, active compounds read low 1.02 | locus YMR058W, strain fet3, active compounds read low 0.974 | locus YMR078C, strain ctf18, active compounds read low 1.02 | locus YMR125W, strain sto1, active compounds read low 0.976 | locus YMR129W, active compounds read low 0.991 | locus YMR205C, strain PFK2, active compounds read low 0.995 | locus YMR223W, strain ubp8, active compounds read low 0.999 | locus YMR231W, strain pep5, active compounds read low 0.98 | locus YMR307W, strain GAS1, active compounds read low 1.07 | locus YNL067W, strain RPL9B, active compounds read low 1.02 | locus YNL071W, strain lat1, active compounds read low 0.999 | locus YNL153C, strain GIM3, active compounds read low 1.02 | locus YNL209W, strain ssb2, active compounds read low 0.976 | locus YNL233W, strain BNI4, active compounds read low 1.01 | locus YNL248C, strain rpa49, active compounds read low 0.962 | locus YNL250W, strain rad50, active compounds read low 1.03 | locus YNL271C, strain bni1, active compounds read low 1.02 | locus YNL298W, strain CLA4, active compounds read low 0.999 | locus YNL307C, strain MCK1, active compounds read low 1.03 | locus YNL322C, strain KRE1 (second series), active compounds read low 0.971 | locus YNL322C, strain KRE1, active compounds read low 1.02 | locus YNR049C, strain mso1, active compounds read low 0.954 | locus YNR052C, strain pop2, active compounds read low 1.02 | locus YOL006C, strain TOP1, active compounds read low 1.06 | locus YOL012C, strain htz1 1.05 | locus YOL147C, strain pex11, active compounds read low 1.01 | locus YOR001W, strain rrp6, active compounds read low 1.02 | locus YOR061W, strain CKA2, active compounds read low 1.04 | locus YOR069W, strain VPS5, active compounds read low 1.01 | locus YOR070C, strain gyp1, active compounds read low 0.994 | locus YOR080W, strain dia2, active compounds read low 0.968 | locus YOR083W, strain WHI5, active compounds read low 0.952 | locus YOR106W, strain vam3, active compounds read low 0.969 | locus YOR136W, strain idh2, active compounds read low 1.03 | locus YOR144C, strain elg1, active compounds read low 1.02 | locus YOR184W, strain ser1, active compounds read low 1.04 | locus YOR265W, strain rbl2, active compounds read low 0.994 | locus YOR270C, strain vph1, active compounds read low 0.957 | locus YOR290C, strain snf2, active compounds read low 0.964 | locus YOR316C, strain cot1, active compounds read low 1.02 | locus YPL051W, strain arl3, active compounds read low 0.982 | locus YPL078C, strain atp4, active compounds read low 0.966 | locus YPL106C, strain sse1, active compounds read low 0.977 | locus YPL240C, strain hsp82, active compounds read low 0.986 | locus YPR119W, strain clb2, active compounds read low 1.01 | locus YPR141C, strain kar3, active compounds read low 1.02 | locus YPR163C, strain tif3, active compounds read low 1.03 | locus YPR167C, strain met16, active compounds read low 1.04 | strain wtn01, active compounds read low 1.02
